Assay results from PubChem BioAssay (Tox21).
Several values for one entry are separate records, joined by “and”; a condition that tells them apart may be missing. Identical values can stand only once. Results filed as inconclusive are left out. A call without a number means that no potency is given here. Some compounds were tested as several samples or in several runs, with calls that do not always agree. Activity calls are given as the source filed them. Calls follow the shape of the dose curve; as a rule, active = well fitted curve in the direction sought with a large enough effect in the repeat runs; inconclusive = weak or mixed curves; inactive = no such curve, though single readings can be large; an effect the other way counts as inactive or inconclusive.

How the values were obtained:
[1] = target: Cytochrome P450 2C19 (Homo sapiens) (UniProt P33261); assay: Cytochrome P450 Family 2 Subfamily C Member 19 (CYP2C19) small molecule antagonists: luciferase reporter qHTS assay (AID 1671197); also: nearly all actives have a fitted effect of over 65% in size
Cytochrome P450 2C19 (Homo sapiens), sequence (P33261 whole entry, looked up): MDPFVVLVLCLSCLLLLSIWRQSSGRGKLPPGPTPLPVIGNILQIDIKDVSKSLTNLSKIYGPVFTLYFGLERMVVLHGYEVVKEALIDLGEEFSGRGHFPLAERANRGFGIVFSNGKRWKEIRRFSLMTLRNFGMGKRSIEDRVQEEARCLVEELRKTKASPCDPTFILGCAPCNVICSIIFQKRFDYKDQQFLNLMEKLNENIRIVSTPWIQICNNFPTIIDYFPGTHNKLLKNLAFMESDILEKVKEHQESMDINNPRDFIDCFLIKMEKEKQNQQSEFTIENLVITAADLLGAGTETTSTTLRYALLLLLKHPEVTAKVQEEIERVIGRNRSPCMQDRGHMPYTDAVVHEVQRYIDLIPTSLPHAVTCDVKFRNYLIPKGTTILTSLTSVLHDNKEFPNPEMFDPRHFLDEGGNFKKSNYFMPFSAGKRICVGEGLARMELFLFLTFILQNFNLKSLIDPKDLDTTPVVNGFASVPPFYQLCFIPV
Procedure, shortened: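 Quantitative high-throughput screen of the Tox21 library using CYP2C19 with proluciferin substrate. Reaction: NADPH regeneration, 37C, 1 h, after 10 min compound preincubation at room temperature. Readout: luminescence.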

[2] = target: Cytochrome P450 2C9 (Homo sapiens) (UniProt P11712); assay: Cytochrome P450 Family 2 Subfamily C Member 9 (CYP2C9) small molecule antagonists: luciferase reporter qHTS assay (AID 1671198); also: nearly all actives have a fitted effect of over 50% in size
Cytochrome P450 2C9 (Homo sapiens), sequence (P11712 whole entry, looked up): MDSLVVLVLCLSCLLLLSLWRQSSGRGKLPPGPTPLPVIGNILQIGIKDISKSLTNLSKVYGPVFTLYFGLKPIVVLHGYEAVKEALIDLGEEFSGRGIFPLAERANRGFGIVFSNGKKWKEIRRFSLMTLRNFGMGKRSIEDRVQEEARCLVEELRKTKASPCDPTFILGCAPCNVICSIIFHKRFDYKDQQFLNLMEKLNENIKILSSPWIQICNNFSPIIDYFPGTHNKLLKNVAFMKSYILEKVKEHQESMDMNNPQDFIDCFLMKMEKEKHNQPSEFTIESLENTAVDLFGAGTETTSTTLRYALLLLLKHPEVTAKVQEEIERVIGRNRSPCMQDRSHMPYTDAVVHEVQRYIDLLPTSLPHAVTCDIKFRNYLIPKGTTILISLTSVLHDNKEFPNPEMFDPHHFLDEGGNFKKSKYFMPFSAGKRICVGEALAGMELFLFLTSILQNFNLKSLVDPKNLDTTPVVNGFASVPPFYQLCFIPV
Procedure, shortened: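 P450-Glo proluciferin substrate with CYP2C9 enzyme; 10 min RT preincubation, then NADPH regeneration 1 h at 37C; luciferin detection reagent 20 min RT, luminescence in relative luminescence units.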

[3] = target: Cytochrome P450 1A2 (Homo sapiens) (UniProt P05177); assay: Cytochrome P450 Family 1 Subfamily A Member 2 (CYP1A2) small molecule antagonists: luciferase reporter qHTS assay (AID 1671199); also: nearly all actives have a fitted effect of over 50% in size
Cytochrome P450 1A2 (Homo sapiens), sequence (P05177 whole entry, looked up): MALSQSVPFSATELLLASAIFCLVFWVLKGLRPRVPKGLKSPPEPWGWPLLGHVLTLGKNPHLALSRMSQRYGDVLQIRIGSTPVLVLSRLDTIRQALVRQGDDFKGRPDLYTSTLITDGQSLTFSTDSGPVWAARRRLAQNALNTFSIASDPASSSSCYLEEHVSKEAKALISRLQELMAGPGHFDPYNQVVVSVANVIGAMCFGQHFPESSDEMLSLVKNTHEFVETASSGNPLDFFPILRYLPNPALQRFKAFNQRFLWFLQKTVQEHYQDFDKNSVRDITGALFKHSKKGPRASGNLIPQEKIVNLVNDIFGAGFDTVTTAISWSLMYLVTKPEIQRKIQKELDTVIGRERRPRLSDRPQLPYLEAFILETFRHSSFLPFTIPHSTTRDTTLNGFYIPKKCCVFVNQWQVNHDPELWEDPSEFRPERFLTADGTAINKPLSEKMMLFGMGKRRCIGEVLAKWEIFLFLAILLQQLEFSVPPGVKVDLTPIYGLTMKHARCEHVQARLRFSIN
Procedure, shortened: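 Signal from luciferin formed by CYP1A2 from a proluciferin substrate is read as luminescence, expressed in relative luminescence units. Compounds sit with enzyme 10 min, NADPH-driven reaction runs 1 h, all at room temperature.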

[4] = target: Voltage-gated inwardly rectifying potassium channel KCNH2 (Homo sapiens) (UniProt Q12809); assay: Human Ether-a-go-go-Related Gene (hERG) channel small molecule antagonists: fluorescence cell-based qHTS assay (AID 1671200); also: nearly all actives have a fitted effect of over 50% in size
Voltage-gated inwardly rectifying potassium channel KCNH2 (Homo sapiens), sequence (Q12809 whole entry, looked up): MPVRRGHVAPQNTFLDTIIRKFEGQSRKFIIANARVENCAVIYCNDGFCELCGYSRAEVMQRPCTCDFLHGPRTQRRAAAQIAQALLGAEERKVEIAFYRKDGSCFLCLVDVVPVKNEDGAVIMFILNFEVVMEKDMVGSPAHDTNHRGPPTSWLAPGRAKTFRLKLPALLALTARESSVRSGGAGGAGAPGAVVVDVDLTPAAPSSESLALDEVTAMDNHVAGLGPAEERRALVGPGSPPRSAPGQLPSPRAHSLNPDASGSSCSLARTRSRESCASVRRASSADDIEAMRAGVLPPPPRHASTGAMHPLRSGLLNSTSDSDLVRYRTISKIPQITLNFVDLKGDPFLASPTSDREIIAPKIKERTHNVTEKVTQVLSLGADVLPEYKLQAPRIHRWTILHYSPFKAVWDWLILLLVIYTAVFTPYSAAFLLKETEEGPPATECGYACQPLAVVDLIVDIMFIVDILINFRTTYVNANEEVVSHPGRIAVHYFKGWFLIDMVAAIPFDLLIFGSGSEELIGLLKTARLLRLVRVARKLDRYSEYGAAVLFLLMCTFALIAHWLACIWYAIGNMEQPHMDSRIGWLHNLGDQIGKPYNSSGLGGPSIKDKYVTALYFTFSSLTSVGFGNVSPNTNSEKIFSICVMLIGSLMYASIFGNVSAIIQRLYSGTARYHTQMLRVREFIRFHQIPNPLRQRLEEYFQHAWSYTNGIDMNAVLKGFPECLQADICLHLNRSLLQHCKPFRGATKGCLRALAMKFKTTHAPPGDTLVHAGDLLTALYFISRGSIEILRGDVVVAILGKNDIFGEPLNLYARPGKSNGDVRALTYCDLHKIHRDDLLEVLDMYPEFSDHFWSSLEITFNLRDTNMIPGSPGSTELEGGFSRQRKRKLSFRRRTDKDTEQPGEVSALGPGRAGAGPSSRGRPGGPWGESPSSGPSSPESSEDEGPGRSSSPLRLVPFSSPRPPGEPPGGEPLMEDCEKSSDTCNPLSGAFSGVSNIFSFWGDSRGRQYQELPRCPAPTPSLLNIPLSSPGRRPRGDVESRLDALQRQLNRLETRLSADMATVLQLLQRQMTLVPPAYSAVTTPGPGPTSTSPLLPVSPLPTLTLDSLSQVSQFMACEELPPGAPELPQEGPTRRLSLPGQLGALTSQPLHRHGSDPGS
Procedure, shortened: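 Thallium flux as potassium surrogate: FluxOR II dye loaded 1 h at room temperature into hERG-expressing U2OS cells, then stimulus buffer added after 10 min. Kinetic 480 nm excitation/540 nm emission read, 2 min.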

[5] = target: Cytochrome P450 3A4 (Homo sapiens) (UniProt P08684); assay: Cytochrome P450 Family 3 Subfamily A Member 4 (CYP3A4) small molecule antagonists: luciferase reporter qHTS assay (AID 1671201); also: nearly all actives have a fitted effect of over 50% in size
Cytochrome P450 3A4 (Homo sapiens), sequence (P08684 whole entry, looked up): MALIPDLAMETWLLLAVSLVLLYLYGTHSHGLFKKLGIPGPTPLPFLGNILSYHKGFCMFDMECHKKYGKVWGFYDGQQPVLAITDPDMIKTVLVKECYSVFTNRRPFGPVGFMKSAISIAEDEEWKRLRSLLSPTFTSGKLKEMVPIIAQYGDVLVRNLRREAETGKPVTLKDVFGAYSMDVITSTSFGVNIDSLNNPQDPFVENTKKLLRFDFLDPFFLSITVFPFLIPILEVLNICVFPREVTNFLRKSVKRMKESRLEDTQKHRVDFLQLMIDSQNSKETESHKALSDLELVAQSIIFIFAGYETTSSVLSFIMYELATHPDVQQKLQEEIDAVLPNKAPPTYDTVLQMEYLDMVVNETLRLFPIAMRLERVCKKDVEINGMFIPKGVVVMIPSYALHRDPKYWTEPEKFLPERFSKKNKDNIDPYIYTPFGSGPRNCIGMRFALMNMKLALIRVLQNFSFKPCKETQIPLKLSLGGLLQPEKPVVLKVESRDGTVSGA
Procedure, shortened: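 Recombinant human CYP3A4 converts a proluciferin substrate to luciferin over 1 h at room temperature after NADPH regeneration solution is added (compound preincubated 10 min); detection reagent stops reaction, luminescence read 20 min later as relative units.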
Potency is read from the fitted curve at half-maximal effect.

Structure (SMILES) | Potency [1] | Potency [2] | Potency [3] | Potency [4] | Potency [5]
CC1(C)NC(=O)N(c2ccc([N+](=O)[O-])c(C(F)(F)F)c2)C1=O | 2.52 µM (active) and 1.38 µM (active) | 10 µM (active) and 7.76 µM (active) | 11.2 µM (active) and 12.3 µM (active) | inactive | –
Cc1ccc2c(c1)C(=O)OC2=O | inactive | inactive | inactive | inactive | inactive
Nc1cc([N+](=O)[O-])ccc1C(=O)O | inactive | inactive | inactive | inactive | inactive
CC1(C)O[C@@H]2C[C@H]3[C@@H]4C[C@H](F)C5=CC(=O)C=C[C@]5(C)[C@@]4(F)[C@@H](O)C[C@]3(C)[C@]2(C(=O)CO)O1 | inactive | 39.9 µM (active) | inactive | inactive | 20 µM (active) and 3.89 µM (active)
CCCCCCCC/C=C\CCCCCCCC(=O)O | 71.4 µM (active) and inactive | inactive | inactive | inactive | inactive
CC(C)[C@@H]1CC[C@@H](C)CC1=O | 31.7 µM (active) and inactive | inactive | 30.9 µM (active) | inactive | inactive
Clc1ccc(Sc2cc(Cl)c(Cl)cc2Cl)cc1 | 6.92 µM (active) and 3.17 µM (active) | inactive | 11 µM (active) and 3.99 µM (active) | inactive | inactive
CC(=O)[C@@]1(O)CC[C@H]2[C@@H]3C[C@H](C)C4=CC(=O)C=C[C@]4(C)[C@@]3(F)[C@@H](O)C[C@@]21C | inactive | 10 µM (active) and 6.92 µM (active) | inactive | inactive | –
CCOC(=O)C(C)Oc1ccc(Oc2cnc3cc(Cl)ccc3n2)cc1 (stereo unspecified) | 33.3 µM (active) | 23.6 µM (active) | 52.8 µM (active) | 15.9 µM (active) and 18.3 µM (active) | inactive
Oc1c(Cl)ccc(Cl)c1Cl | 79.5 µM (active) and inactive | 35.5 µM (active) and 35.6 µM (active) | 35.5 µM (active) and 35.6 µM (active) | inactive | inactive
c1ccc2c(c1)[nH]c1ccccc12 | 7.83 µM (active) and 7.96 µM (active) | inactive | 2.21 µM (active) and 2.24 µM (active) | inactive | inactive
OC[C@H]1O[C@@H]2O[C@H]3[C@H](O)[C@@H](O)[C@@H](O[C@H]4[C@H](O)[C@@H](O)[C@@H](O[C@H]5[C@H](O)[C@@H](O)[C@@H](O[C@H]6[C@H](O)[C@@H](O)[C@@H](O[C@H]7[C@H](O)[C@@H](O)[C@@H](O[C@H]1[C@H](O)[C@H]2O)O[C@@H]7CO)O[C@@H]6CO)O[C@@H]5CO)O[C@@H]4CO)O[C@@H]3CO | inactive | inactive and 3.76 µM (active) | inactive | inactive | inactive
CC(=O)Nc1ccc2c(c1)Cc1cc(NC(C)=O)ccc1-2 | inactive | inactive | inactive | inactive | inactive
CCCN1C=CN(C)C1 | inactive | inactive | inactive | inactive | inactive
COCCOCCOCCO | inactive | inactive | inactive | inactive | inactive
C=CCCCCCCCCCC | inactive | inactive | inactive | inactive | inactive
c1ccc2c(c1)ccc1ncccc12 | 35.3 µM (active) and 79.6 µM (active) | inactive | 4.45 µM (active) and 7.1 µM (active) | inactive | 62.8 µM (active)
Cc1ccc(C(C)(C)C)cc1 | inactive | inactive | inactive | inactive | inactive
CC1(C)OC(=O)NC1=O | inactive | inactive | inactive | inactive | –
CCCCCC=O | inactive | inactive | inactive | inactive | inactive
O=C(O)CCCC(=O)O | 22 µM (active) and inactive | 39.2 µM (active) and inactive | 34.9 µM (active) and inactive | inactive | inactive
FC(F)(F)C(Cl)Br (stereo unspecified) | inactive | inactive | inactive | inactive | inactive
CCc1cccc2c3c([nH]c12)C(CC)(CC(=O)O)OCC3 (stereo unspecified) | 39.8 µM (active) | 31.6 µM (active) and 34.7 µM (active) | inactive | inactive | inactive
COc1cc([C@H]2Oc3cc([C@H]4Oc5cc(O)cc(O)c5C(=O)[C@@H]4O)ccc3O[C@@H]2CO)ccc1O | inactive | 10 µM (active) and 8.71 µM (active) | 35.5 µM (active) and inactive | inactive | –
